Hits are enriched below; roughly 4.1% of the tested compounds scored in any of these assays.
hcDAF-12 act – activates DAF-12 receptor from parasite H. contortus; HEK293 hcDAF-12 lit1-tk-luc reporter, luminescence; 0% DMSO, 100% Δ7-dafachronic acid; activation, % at 6.8 µM; hit rate 1.4% among 370,000;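 active = activation above the mean of all tested compounds plus 3 SD, cut at about 5.5% in these data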
DAX1 inh-1 – inhibitors of DAX1 repression of SF-1 activated StAR promoter; HEK293T StAR-luciferase reporter, SF-1/DAX-1 repression relief; inhibition, % at 6.8 µM; hit rate 1.1% among 370,000; AID 652010;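 active = inhibition above the mean over all tested compounds plus 3 SD, cut at about 3.6% in these data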;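 also: higher inhibition means more luminescence from relief of DAX-1 repression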
DAX1 inh-2 – NR0B1 (DAX1) inhibition | P51843 | HEK293 Gal4-DAX1 luciferase reporter, luminescence | inhibition, % at 6.75 µM | hit rate 0.99% among 340,000;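 active = inhibition above the mean over all tested compounds plus 3 SD, cut at about 4.2% in these data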;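 also: inhibition shows as a rise in luminescence from relieved DAX1 repression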
hgDAF12 agonist – agonists of H. glycines DAF-12 nuclear receptor | HEK293 GAL4-hgDAF12 UAS-luciferase reporter, agonist luminescence; normalized to butyrate control | activation, % at 6.8 µM | hit rate 1.8% among 370,000 | AID 687014;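 active = activation above a cutoff set at the mean of all screened compounds plus 3 SD, cut at about 10% in these data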
ssDAF-12 act – S. stercoralis DAF-12 activation, primary screen | AID 652126 | HEK293 ssDAF-12/GRIP1 lit1-tk-luc reporter, luminescence; % of 3 µM dafachronic acid response | hit rate 1% among 370,000 | activation, % at 6.8 µM;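 active = activation above the mean over all tested compounds plus 3 SD, cut at about 0.9% in these data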
DAX1 inh confirm – NR0B1 (human) inhibition, confirmation | shares compounds with DAX1 inh-1 | HEK293T StAR-promoter luciferase reporter, SF-1/DAX-1 repression | inhibition, % at 6.8 µM | hit rate 87% among 2,400 | AID 652134;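 active = inhibition above the average of every tested compound plus 3 SD, cut at about 3.8% in these data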;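 also: active compounds raise luminescence by relieving repression of the StAR reporter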
SF1 AF2mut Luc – nonselective inhibitor or artifact in SF-1 mutant DAX1 counter-screen; shares compounds with DAX1 inh-1; HEK293 StAR-luciferase, SF-1 AF2 mutant, luminescence; inhibition, % at 6.8 µM; hit rate 78% among 2,400;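 active = inhibition above the mean of all tested compounds plus 3 SD, cut at about 3% in these data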
LXR ag – activates human LXR-beta, counter-screen for hcDAF-12 agonists; 3,400 tested, under 10 active; shares compounds with hcDAF-12 act; activation, % at 6.8 µM; HEK293 Gal4-LXR tk-luc reporter, luminescence, 24 h; normalized: DMSO 0%, positive control 100%;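 active = mean percent activation of the reporter above a cutoff set as the average over tested compounds plus their standard deviation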
Target sequence (P55055 whole entry, looked up, the tested form may be a part): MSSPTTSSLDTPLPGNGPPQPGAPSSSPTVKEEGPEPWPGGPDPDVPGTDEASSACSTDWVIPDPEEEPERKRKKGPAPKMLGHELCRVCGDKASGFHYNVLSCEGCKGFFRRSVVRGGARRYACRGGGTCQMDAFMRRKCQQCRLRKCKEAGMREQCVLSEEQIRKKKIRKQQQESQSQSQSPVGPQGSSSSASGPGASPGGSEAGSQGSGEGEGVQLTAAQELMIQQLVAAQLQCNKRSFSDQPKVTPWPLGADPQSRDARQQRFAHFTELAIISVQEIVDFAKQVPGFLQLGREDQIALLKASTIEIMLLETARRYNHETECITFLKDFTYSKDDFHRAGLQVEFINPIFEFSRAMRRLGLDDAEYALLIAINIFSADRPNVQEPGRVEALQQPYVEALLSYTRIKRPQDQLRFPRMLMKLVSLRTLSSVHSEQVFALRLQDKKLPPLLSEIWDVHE
hcDAF12 conf – confirmation of H. contortus DAF-12 agonists; activation, % at 6.8 µM; hit rate 61% among 3,400; AID 743032; shares compounds with hcDAF-12 act; HEK293 hcDAF-12 lit1-tk-luc reporter, luminescence; % of Δ7-dafachronic acid response;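 active = mean activation across triplicate tests above the threshold derived from the earlier primary screen, cut at about 5.5% in these data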
hgDAF12 conf – hgDAF-12 agonism, confirmation assay; shares compounds with hgDAF12 agonist; HEK293 GAL4-hgDAF12 luciferase reporter, agonist mode; percent of butyrate response; activation, % at 6.8 µM; hit rate 80% among 3,300;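 active = mean activation over triplicate wells above the hit cutoff derived from the earlier primary screen, cut at about 11% in these data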
LXRb DAF12 ctr – activates human LXR-beta, counter-screen for DAF-12 agonists; shares compounds with hgDAF12 agonist; HEK293 Gal4-LXR luciferase reporter, 24 h; activation, % at 6.8 µM; 3,300 tested, under 10 active;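 active = mean activation of the triplicate above a set limit carried over from the primary screen, none filed active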
A number is an active result; ! = repeats disagree.

`CCOc1ccc(-n2c(SCC(=O)Nc3ccccc3-c3ccccc3)nnc2-c2ccccc2)cc1` gave hcDAF-12 act inactive, DAX1 inh-1 inactive, hgDAF12 agonist inactive and ssDAF-12 act inactive.
Screening Cc1ccc2nc(-c3ccccc3)c(Cc3ccccn3)n2c1 returned hcDAF-12 act 7.4, DAX1 inh-1 5.1, hgDAF12 agonist 13, ssDAF-12 act 1.4, DAX1 inh confirm 7.4, SF1 AF2mut Luc 6.2, LXR ag inactive, hcDAF12 conf 8.3, hgDAF12 conf 16 and LXRb DAF12 ctr inactive.
COc1ccc([N+](=O)[O-])cc1NC(=O)CSCc1ccccc1C was read as hcDAF-12 act inactive, DAX1 inh-1 inactive, DAX1 inh-2 inactive, hgDAF12 agonist inactive and ssDAF-12 act inactive.
O=C(CSc1nc2ccccc2o1)NN=C/C=C\c1ccccc1[N+](=O)[O-] was read as hcDAF-12 act inactive, DAX1 inh-1 inactive, hgDAF12 agonist inactive and ssDAF-12 act inactive.
`Cc1c(C(=O)Nc2ccccn2)oc2ccccc12` gave hcDAF-12 act 13, DAX1 inh-1 4.7, DAX1 inh-2 inactive, hgDAF12 agonist 14, ssDAF-12 act 3.3, DAX1 inh confirm 11, SF1 AF2mut Luc 5.8, LXR ag inactive, hcDAF12 conf 17, hgDAF12 conf 23 and LXRb DAF12 ctr inactive.
`C/C(=C/c1c[n+](Cc2ccc3c(c2)OCO3)c(N)[nH]1)Cn1[nH]c(=O)n(-c2ccccc2)c1=O` gave hcDAF-12 act inactive, DAX1 inh-1 inactive, hgDAF12 agonist inactive and ssDAF-12 act inactive.
`COC(=O)[C@]12C[C@H](CC(=O)NCc3ccc(C)o3)C(=O)N(CCC3=CCCCC3)C1=C[C@H](C1CCCC1)O[C@@H]2C` gave hcDAF-12 act inactive, DAX1 inh-1 inactive, hgDAF12 agonist inactive and ssDAF-12 act inactive.
O=C(NC1=NCCS1)c1csc2ccccc12 was read as hcDAF-12 act 8.3, DAX1 inh-1 4.5, DAX1 inh-2 inactive, hgDAF12 agonist 17, ssDAF-12 act 1.1, DAX1 inh confirm 12, SF1 AF2mut Luc 8.1, LXR ag inactive, hcDAF12 conf 10.0, hgDAF12 conf 19 and LXRb DAF12 ctr inactive.
Screening O=C(c1cc(-c2cccc(O)c2)on1)N1CCOCC1 returned hcDAF-12 act inactive, DAX1 inh-1 8.0, DAX1 inh-2 inactive, hgDAF12 agonist 15.6, ssDAF-12 act inactive, DAX1 inh confirm 13.1, SF1 AF2mut Luc 7.1, hgDAF12 conf 12.0 and LXRb DAF12 ctr inactive.
CCc1ccc(NC(=O)c2cnn(-c3ccccc3)c2C)cc1 was read as hcDAF-12 act inactive, DAX1 inh-1 6.1, DAX1 inh-2 inactive, hgDAF12 agonist 15, ssDAF-12 act 1.1, DAX1 inh confirm 11, SF1 AF2mut Luc 6.0, hgDAF12 conf 19 and LXRb DAF12 ctr inactive.
`Cc1nc2ccc(NC(=O)c3cc(F)cc(F)c3)cc2c(=O)[nH]1` gave hcDAF-12 act inactive, DAX1 inh-1 inactive, hgDAF12 agonist inactive and ssDAF-12 act inactive.
For COc1ccc2cc3cc(C(=O)N4CCCC(C)C4)oc3nc2c1 (stereo unspecified) the results were hcDAF-12 act inactive, DAX1 inh-1 7.4, DAX1 inh-2 inactive, hgDAF12 agonist 14, ssDAF-12 act inactive, DAX1 inh confirm 12, SF1 AF2mut Luc 8.9, hgDAF12 conf 16 and LXRb DAF12 ctr inactive.

From PubChem
